Compound activity from PubChem.
These entries were drawn from the full list.
CYP2C19 inh: inhibitors of human CYP2C19; CYP2C19 Supersomes, luciferin-H EGE luminescence, 30 min; inhibition, % at 5 µM; 96,000 compounds, 21% hits;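 active = CYP2C19 inhibition above a set limit at 5 µM in the primary screen, cut at about 50% in these data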;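 also: plate controls were negative control wells for no effect and 2.5 mM tranylcypromine positive control for full effect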
Target sequence (P33261 whole entry, looked up): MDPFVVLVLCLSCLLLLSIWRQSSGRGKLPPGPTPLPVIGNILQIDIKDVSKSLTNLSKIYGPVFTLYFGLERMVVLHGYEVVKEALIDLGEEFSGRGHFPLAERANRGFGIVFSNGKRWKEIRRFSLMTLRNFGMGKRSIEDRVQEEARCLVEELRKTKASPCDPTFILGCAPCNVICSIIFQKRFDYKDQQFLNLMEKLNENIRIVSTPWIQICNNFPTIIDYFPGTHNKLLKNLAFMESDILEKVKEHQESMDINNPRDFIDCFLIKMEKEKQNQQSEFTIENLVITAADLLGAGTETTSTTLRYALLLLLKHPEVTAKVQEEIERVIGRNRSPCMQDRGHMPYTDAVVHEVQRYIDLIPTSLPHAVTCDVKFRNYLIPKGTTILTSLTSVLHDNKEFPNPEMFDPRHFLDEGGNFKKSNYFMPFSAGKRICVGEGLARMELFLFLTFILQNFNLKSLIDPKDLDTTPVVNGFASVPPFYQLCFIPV
CYP2C9 act: activators of human CYP2C9; P11712; recombinant CYP2C9, luciferin-H conversion, luminescence; hits give high values; factor 1 = untreated enzyme, 0 = blocked; activation factor at 5 µM; 96,000 compounds, 1.4% hits;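 active = activation factor of 2 or more for CYP2C9 at a 5 µM dose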;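 also: 0 = sulfaphenazole-blocked wells and 1 = vehicle-only wells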
PostGolgi ctrl: yeast control strain growth, post-Golgi counter-screen. efflux-deficient yeast background strain, growth absorbance A615, 16 h. inhibition, % at 10 µM. 98,000 compounds, 5% hits. AID 738
CYP2C19 act: activators of human cytochrome P450 2C19 | recombinant CYP2C19, luciferin-H EGE luminescence; hits give high values; 0 = fully inhibited enzyme, 1 = untreated enzyme | 96,000 tested, under 10 active | P33261 | activation factor at 5 µM | AID 1025;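 active = activation factor of at least 2 at 5 µM in the primary screen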;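 also: 0 = wells with 2.5 mM tranylcypromine and 1 = vehicle-only wells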
CYP2C9 inhib: human CYP2C9 inhibition. CYP2C9 Supersomes, luciferin-H conversion, luminescence. 96,000 compounds, 20% hits. P11712. inhibition, % at 5 µM. AID 777;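 active = blocking of liver enzyme CYP2C9 beyond about 50% at 5 µM, limit read from the data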
PostGolgi yeast: growth inhibition of a yeast mutant, post-Golgi transport screen | post-Golgi transport phenotypic cell assay | inhibition, % at 10 µM | 98,000 compounds, 0.9% hits;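 also: yeast cells grown in 1536-well plates; yeast grown about 18 h at 30C before absorbance read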
Starred values were filed as active, the others as inactive. Rule as the data show it, unless noted: active = inhibition above about 30%; inactive = the rest.

Results for COc1ccc2c(c1)NC(=O)CC(c1ccccc1)=N2 ?
CYP2C19 inh: 75*; CYP2C9 act: 0.5; PostGolgi ctrl: 15; CYP2C19 act: 0.3; CYP2C9 inhib: 49; PostGolgi yeast: -35

What do the screens show for `C/C(Cl)=C\Cn1c(NCCCn2ccnc2)nc2c1c(=O)n(C)c(=O)n2C`?
CYP2C19 inh: 77*; CYP2C9 act: 0; PostGolgi ctrl: -9; CYP2C19 act: 0.2; CYP2C9 inhib: 100*; PostGolgi yeast: -3

What do the screens show for `Cc1ccc(NCCNc2ccc(C)cc2)cc1`?
CYP2C19 inh: 100*; CYP2C9 act: 0.9; PostGolgi ctrl: 6; CYP2C19 act: 0; CYP2C9 inhib: 12; PostGolgi yeast: -7

What do the screens show for `CCc1c(C)nc2[nH]nc(NC(=O)C(F)(F)F)n2c1=O`?
CYP2C19 inh: 3; CYP2C9 act: 0.9; PostGolgi ctrl: 6; CYP2C19 act: 1; CYP2C9 inhib: 10; PostGolgi yeast: -8

What do the screens show for `O=C1C2CCCN2C(c2ccccc2)N1c1nccs1` (centres undefined)?
CYP2C19 inh: 13; CYP2C9 act: 1; PostGolgi ctrl: 6; CYP2C19 act: 0.9; CYP2C9 inhib: -1; PostGolgi yeast: -6

What do the screens show for `Cc1ccc(-c2nn(CCC#N)cc2C=C(C#N)C#N)cc1`?
CYP2C19 inh: 9; CYP2C9 act: 1.1; PostGolgi ctrl: 1; CYP2C19 act: 0.9; CYP2C9 inhib: -14; PostGolgi yeast: -12

Results for CCc1ccccc1NC(=O)Cn1nc(C(F)(F)F)cc1C1CC1 ?
CYP2C19 inh: 83*; CYP2C9 act: 0.9; PostGolgi ctrl: 17; CYP2C19 act: 0.2; CYP2C9 inhib: 5; PostGolgi yeast: 1

Results for Cc1ccc(OCCNC(=O)C2CC(=O)N(c3ccc(C)cc3)C2)cc1 (centres undefined) ?
CYP2C19 inh: 37; CYP2C9 act: 0.9; PostGolgi ctrl: 8; CYP2C19 act: 0.6; CYP2C9 inhib: 5; PostGolgi yeast: -11

Results for CCOc1cc(C2Nc3ccccc3C(=O)N2c2ccccc2)ccc1O (centres undefined) ?
CYP2C19 inh: 62*; CYP2C9 act: 0; PostGolgi ctrl: 5; CYP2C19 act: 0.4; CYP2C9 inhib: 96*; PostGolgi yeast: 6

What do the screens show for `Clc1ccccc1OCCCCn1ccnc1`?
CYP2C19 inh: 100*; CYP2C9 act: 0; PostGolgi ctrl: -1; CYP2C19 act: 0; CYP2C9 inhib: 96*; PostGolgi yeast: -3

Results for Cn1c(Oc2ccccc2)c(C=O)c2ccccc21 ?
CYP2C19 inh: 47; CYP2C9 act: 1.6; PostGolgi ctrl: 11; CYP2C19 act: 0.5; CYP2C9 inhib: -59; PostGolgi yeast: 0

Results for N=c1ccn(Cc2ccc(Cl)cc2Cl)cc1 ?
CYP2C19 inh: 0; CYP2C9 act: 0.9; PostGolgi ctrl: -1; CYP2C19 act: 1; CYP2C9 inhib: 11; PostGolgi yeast: -12

What do the screens show for `Cc1ccc(S(=O)(=O)N2CCC(C(=O)N[C@H](C(=O)N3CCN(C)CC3)C(C)C)CC2)cc1`?
CYP2C19 inh: 10; CYP2C9 act: 0.9; PostGolgi ctrl: 2; CYP2C19 act: 0.9; CYP2C9 inhib: 9; PostGolgi yeast: 2

What do the screens show for `CCOC(=O)N1CCN(c2nc(-c3ccc(F)cc3)cs2)CC1`?
CYP2C19 inh: 31; CYP2C9 act: 0.6; PostGolgi ctrl: 7; CYP2C19 act: 0.7; CYP2C9 inhib: 36; PostGolgi yeast: -5

What do the screens show for `OC1(c2ccc3c(c2)OCO3)CCN(Cc2ccccn2)CC1`?
CYP2C19 inh: -9; CYP2C9 act: 1.2; PostGolgi ctrl: 5; CYP2C19 act: 1.1; CYP2C9 inhib: -23; PostGolgi yeast: 9

How did Cc1cc2ccccc2n1CCNC(=O)c1ccc(S(=O)(=O)N2CCCCC2)cc1 do in these assays?
CYP2C19 inh: 34; CYP2C9 act: 0.1; PostGolgi ctrl: 15; CYP2C19 act: 0.7; CYP2C9 inhib: 90*; PostGolgi yeast: 5

How did CC(Oc1ccc(Cl)cc1)C(=O)Nc1nccs1 (centres undefined) do in these assays?
CYP2C19 inh: 41; CYP2C9 act: 0.6; PostGolgi ctrl: -3; CYP2C19 act: 0.6; CYP2C9 inhib: 37; PostGolgi yeast: 3

What do the screens show for `O=c1c2ccccc2nnn1CSc1nnc(-c2cccc(S(=O)(=O)N3CCCCC3)c2)o1`?
CYP2C19 inh: 75*; CYP2C9 act: 0.2; PostGolgi ctrl: 12; CYP2C19 act: 0.3; CYP2C9 inhib: 81*; PostGolgi yeast: -2

Results for Cc1c(-c2ccco2)[n+](=O)c2c(n1[O-])CCCCC2 ?
CYP2C19 inh: 47; CYP2C9 act: 1; PostGolgi ctrl: 7; CYP2C19 act: 0.5; CYP2C9 inhib: -3; PostGolgi yeast: -5

What do the screens show for `O=C(O)C1CCCCC1C(=O)Nc1ccc(Cl)cc1Cl` (centres undefined)?
CYP2C19 inh: 37; CYP2C9 act: 0.8; PostGolgi ctrl: -2; CYP2C19 act: 0.6; CYP2C9 inhib: 22; PostGolgi yeast: 2

Results for O=C(Nc1ccc2c(c1)OCCO2)c1cccc(S(=O)(=O)N2CCCCC2)c1 ?
CYP2C19 inh: 41; CYP2C9 act: 0.4; PostGolgi ctrl: 8; CYP2C19 act: 0.6; CYP2C9 inhib: 63*; PostGolgi yeast: -5

How did Cc1cc2cc(CNC(=O)CC(C)C)ccc2n1C do in these assays?
CYP2C19 inh: 38; CYP2C9 act: 1.1; PostGolgi ctrl: 0; CYP2C19 act: 0.6; CYP2C9 inhib: -7; PostGolgi yeast: -2

Results for CCOc1ccccc1-c1nc(SCC(=O)O)n[nH]1 ?
CYP2C19 inh: -11; CYP2C9 act: 1.1; PostGolgi ctrl: 3; CYP2C19 act: 1.1; CYP2C9 inhib: -11; PostGolgi yeast: -5

How did CCOC(=O)Cc1csc(Nc2c(C)n(C)n(-c3ccccc3)c2=O)n1 do in these assays?
CYP2C19 inh: 1; CYP2C9 act: 1; PostGolgi ctrl: 6; CYP2C19 act: 1; CYP2C9 inhib: 3; PostGolgi yeast: -4

What do the screens show for `CS(=O)(=O)N(CC(=O)NCCSCc1cccc(Cl)c1)c1ccc2c(c1)OCO2`?
CYP2C19 inh: 88*; CYP2C9 act: 0.2; PostGolgi ctrl: 16; CYP2C19 act: 0.1; CYP2C9 inhib: 82*; PostGolgi yeast: 3

Results for CCOC(=O)C1CCCc2c1[nH]c1c(C(N)=O)cccc21 (centres undefined) ?
CYP2C19 inh: 39; CYP2C9 act: 0.5; PostGolgi ctrl: 34*; CYP2C19 act: 0.6; CYP2C9 inhib: 53*; PostGolgi yeast: 7

Results for Cc1noc(/C=C/N(C)C)c1S(=O)(=O)N1CCCC(C(=O)NC2CCCCC2)C1 (centres undefined) ?
CYP2C19 inh: 10; CYP2C9 act: 0.6; PostGolgi ctrl: 5; CYP2C19 act: 0.9; CYP2C9 inhib: 44; PostGolgi yeast: 7

How did CC(Sc1nc2ccccc2[nH]1)C(=O)O (centres undefined) do in these assays?
CYP2C19 inh: -6; CYP2C9 act: 1; PostGolgi ctrl: -4; CYP2C19 act: 1.1; CYP2C9 inhib: -4; PostGolgi yeast: 18
